Laboratory results published in PubChem BioAssay (Tox21).
Records with an inconclusive call do not appear. Active and inactive are the calls of the source. Unless noted, the call rests on the fitted dose curve; in most records, active means well fitted curve in the direction sought with a large enough effect in the repeat runs; inconclusive means weak or mixed curves; inactive means no such curve, though single readings can be large; an effect the other way counts as inactive or inconclusive.

Key:
[1] = qHTS assay for small molecule agonists of the p53 signaling pathway (AID 651631; calls by dose curve; further: nearly all actives have a fitted effect of over 15% in size)
Procedure, shortened: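 Readout was fluorescence from the LiveBLAzer FRET substrate, applied for 2 h at room temperature after 16 h compound exposure at 37 °C. Cells were the p53RE-bla HCT-116 line, with beta-lactamase driven by p53 response elements.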

[2] = qHTS assay for small molecules that induce genotoxicity in human embryonic kidney cells expressing luciferase-tagged ATAD5 (AID 651632); further: nearly all actives have a fitted effect of over 15% in size
Procedure, shortened: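 Test compounds were delivered by pin tool onto HEK293T reporter cells (2,000/well) expressing ATAD5 fused to luciferase. After 16 hr at 37C, 5% CO2, Amplite was added for 30 min at room temperature and luminescence was measured.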

[3] = qHTS assay for small molecule agonists of the p53 signaling pathway - cell viability (AID 651633; calls by dose curve; further: series mostly up to about 83 µM; nearly all actives have a fitted effect of over 30% in size)
Procedure, shortened: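 Viability counter-read: CellTiter-Glo luminescence (30 min, room temperature) in the same p53RE-bla plates. These plates had been exposed to compounds for 16 h at 37 C.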

[4] = qHTS assay for small molecules that induce genotoxicity in human embryonic kidney cells expressing luciferase-tagged ATAD5 - cell viability (AID 651634; calls by dose curve; further: nearly all actives have a fitted effect of over 25% in size)
Procedure, shortened: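 Quantitative high-throughput format. HEK293T cells expressing ATAD5 fused to luciferase were plated at 2,000 cells/well and treated 15.5 hr with compound versus DMSO. Viability was determined by fluorescent live-cell protease substrate, 30 min at 37C.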

[5] = qHTS assay for small molecule disruptors of the mitochondrial membrane potential (AID 720635)
Procedure, shortened: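 Mitochondrial membrane potential tracked with Mito-MPS dye, red aggregates (ex 540/em 590 nm) against green monomers (ex 490/em 535 nm). Compound treatment 1 hr at 37C, dye 30 min in HepG2.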

[6] = qHTS assay to test for compound auto fluorescence at 590 nm (red) in HepG2 cells (AID 720674)
Procedure, shortened: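 1 hr compound incubation on HepG2 cells, 37 C, 5% CO2; plate read ex 540 nm / em 590 nm; intensities reported as Rose Bengal sodium equivalents.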

[7] = qHTS assay to test for compound auto fluorescence at 535 nm (green) in HepG2 cells (AID 720675)
[8] = qHTS assay to test for compound auto fluorescence at 460 nm (blue) in HEK293 cells (AID 720678)
Procedure, shortened: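 Triamterene serves as the blue fluorophore standard. Compound signal at 405/460 nm is read in HEK293 wells (2,000 cells, 10% dialyzed FBS) after overnight treatment at 37C.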

[9] = qHTS assay to test for compound auto fluorescence at 590 nm (red) in HEK293 cells (AID 720679)
Procedure, shortened: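 We plated HEK293 cells in 10% dialyzed FBS medium, let them adhere for 4-5 hr, then added 23 nL compound. Overnight at 37C and 5% CO2 preceded fluorescence measurement at 540/590nm.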

[10] = qHTS assay to test for compound auto fluorescence at 460 nm (blue) in HEK293 cell free culture (AID 720681)
Procedure, shortened: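 Blue fluorescence (Ex 405/Em 460 nm, triamterene-equivalent) was read immediately after pin transfer of compound or DMSO into medium (DMEM, 10% FBS) without cells.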

[11] = qHTS assay to test for compound auto fluorescence at 535 nm (green) in HEK293 cell free culture (AID 720682)
Procedure, shortened: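 Compounds were pin-transferred into cell-free DMEM with 10% FBS, and green fluorescence was read at excitation 485 nm and emission 535 nm. Intensities were expressed as fluorescein-equivalent values.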

[12] = qHTS assay to test for compound auto fluorescence at 590 nm (red) in HEK293 cell free culture (AID 720683)
Procedure, shortened: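 Red-channel autofluorescence of compounds in culture medium (DMEM, 10% FBS), no cells, measured at 540/590 nm. Rose Bengal sodium is the reference fluorophore for equivalence.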

[13] = qHTS assay to test for compound auto fluorescence at 590 nm (red) in HepG2 cell free culture (AID 720684)
Procedure, shortened: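 No cells present: MEM + 10% FBS only. Compound pinned in, red label read (540/590 nm). Activity = fluorescence equivalent to Rose Bengal sodium.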

[14] = qHTS assay to test for compound auto fluorescence at 460 nm (blue) in HepG2 cell free culture (AID 720685)
Procedure, shortened: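 Cell-free plates of MEM plus 10% FBS received 23 nL compound or DMSO vehicle; blue-channel (405/460 nm) intensity scored against triamterene as reference fluorophore.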

[15] = qHTS assay to test for compound auto fluorescence at 535 nm (green) in HepG2 cell free culture (AID 720686)
[16] = qHTS assay to test for compound auto fluorescence at 460 nm (blue) in HepG2 cells (AID 720687)
Procedure, shortened: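 Blue-channel autofluorescence (Ex/Em 405/460 nm, triamterene-equivalent) was measured after 1 hr compound exposure at 37 C, 5% CO2. Cells were HepG2, plated overnight at 37 C in MEM plus 10% FBS.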

[17] = qHTS assay for small molecule disruptors of the mitochondrial membrane potential - cell viability (AID 720634; calls by dose curve;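 further: human HepG2 liver cancer cells; series mostly up to about 83 µM; nearly all actives have a fitted effect of over 20% in size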)
Procedure, shortened: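 Same-well counter-screen: following the MMP dye addition, CellTiter-Glo was added to 1 hr compound-treated HepG2 cells and luminescence read after 30 min at room temperature.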

[18] = qHTS assay to test for compound auto fluorescence at 535 nm (green) in HEK293 cells (AID 720680)
[19] = molecular target: Glucocorticoid receptor (Homo sapiens) (UniProt P04150); test: qHTS assay to identify small molecule agonists of the glucocorticoid receptor (GR) signaling pathway (AID 720691; active means well fitted activation curve with a large enough effect in the signal ratio in the repeat runs, not every such curve was filed as active; the % refers to the signal ratio)
Sequence of Glucocorticoid receptor (Homo sapiens) (P04150 whole entry, looked up): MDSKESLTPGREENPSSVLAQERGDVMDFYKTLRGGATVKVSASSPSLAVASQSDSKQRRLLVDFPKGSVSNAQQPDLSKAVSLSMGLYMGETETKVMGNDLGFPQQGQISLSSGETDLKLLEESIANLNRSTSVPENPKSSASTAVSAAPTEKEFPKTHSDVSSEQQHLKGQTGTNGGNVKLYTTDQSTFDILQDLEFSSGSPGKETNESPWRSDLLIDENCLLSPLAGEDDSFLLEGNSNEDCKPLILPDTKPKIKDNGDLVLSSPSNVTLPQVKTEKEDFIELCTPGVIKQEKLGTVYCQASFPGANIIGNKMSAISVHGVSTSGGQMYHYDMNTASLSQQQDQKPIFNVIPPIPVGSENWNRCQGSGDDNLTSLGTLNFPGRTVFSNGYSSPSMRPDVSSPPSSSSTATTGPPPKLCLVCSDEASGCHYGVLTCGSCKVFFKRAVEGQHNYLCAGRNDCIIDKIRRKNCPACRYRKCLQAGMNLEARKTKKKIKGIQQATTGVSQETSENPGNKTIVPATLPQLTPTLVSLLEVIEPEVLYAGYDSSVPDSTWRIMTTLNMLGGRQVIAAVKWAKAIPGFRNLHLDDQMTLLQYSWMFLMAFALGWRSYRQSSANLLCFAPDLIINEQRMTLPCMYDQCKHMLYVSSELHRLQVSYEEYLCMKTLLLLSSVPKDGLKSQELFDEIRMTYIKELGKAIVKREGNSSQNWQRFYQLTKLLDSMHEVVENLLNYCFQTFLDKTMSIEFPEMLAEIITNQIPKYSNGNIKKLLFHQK
Procedure, shortened: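 A HeLa cervical cancer line expressing GR and a glucocorticoid response element-driven beta-lactamase gene is treated with compounds for 18 h; LiveBLAzer B/G FRET substrate is then applied and fluorescence read.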

[20] = molecular target: Glucocorticoid receptor (Homo sapiens) (UniProt P04150); test: qHTS assay to identify small molecule antagonists of the glucocorticoid receptor (GR) signaling pathway (AID 720692; active means well fitted inhibition curve with a large enough effect in the signal ratio in the repeat runs, not every such curve was filed as active; the % refers to the signal ratio)
Procedure, shortened: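 GRE-bla HeLa line, dex-stimulated (5 nM final). Compound exposure 18 h, 37 C. Beta-lactamase FRET read after 2 h RT substrate.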

Measured: Potency

CCCCN(CCCC)CCCCCCN(CCCC)CCCC
not listed: [17] | [18] | [19] | [20]
inactive: all other assays above

COC(C)(C)CC(C)=O
not listed: [5] | [12] | [16] | [20]
inactive: all other assays above

CN1CCN(C(=O)C2CCCCC2)CC1
not listed: [16] | [17] | [19]
inactive: all other assays above

CC(C)(C)OC=O
not listed: [5] | [8]
inactive: all other assays above

CN1C(CCl)Nc2cc(Cl)c(S(N)(=O)=O)cc2S1(=O)=O (configuration not stated)
not listed: [5] | [7]
inactive: all other assays above

CCNC(=O)C(C)OC(=O)Nc1ccccc1 (configuration not stated)
not listed: [5] | [7] | [15]
inactive: all other assays above

CCCCCCCCCCCBr
not listed: [5] | [8]
inactive: all other assays above

CC(C)(O)CCCC1=CCC(C=O)CC1 (configuration not stated)
not listed: [5] | [7] | [18]
inactive: all other assays above

CCCCOCCCC
not listed: [5]
inactive: all other assays above

N[C@H]1C(O)O[C@H](CO)[C@@H](O)[C@@H]1O (some centres not stated)
not listed: [4] | [18] | [19] | [20]
inactive: all other assays above

COc1cc(C(=O)NC2CCCNC2)cc(OC)c1OC (configuration not stated)
not listed: [3]
inactive: all other assays above

CC(=O)Oc1ccc(C(C)=O)cc1
not listed: [4] | [5] | [16] | [17] | [19] | [20]
inactive: all other assays above

O=CN1CCCCC1
not listed: [3] | [8] | [18] | [19] | [20]
inactive: all other assays above

O=Cc1ccc(C(=O)O)cc1
not listed: [4] | [8] | [12]
inactive: all other assays above
